# Screens (PubChem BioAssay)
# Cycloheximide cs = affects cycloheximide protein synthesis inhibition readout, counter-screen | cell reporter, cycloheximide protein synthesis inhibition counterscreen | max response, % | 300,000 compounds, 12% hits | AID 2314; in the data active = max response mostly above about 13%, no sharp cut-off; inactive = mostly below about 14%; also: read at 38.3 µM for the half of the compounds with a filed dose; 0% is about no effect
# Pf growth 48h = P. falciparum growth inhibition at 48 hours (one generation). P. falciparum luciferase growth in erythrocytes, 48 h. AID 504832. Potency, µM (doses to about 28.7 µM), without a hit: at the top dose activity change, negative = inhibition, most hits filed as inhibitors. 310,000 compounds, 5.9% hits; also: potency is read from the fitted curve at half-maximal effect; % is scaled to controls: 0 for no effect and ±100 for the full control effect
#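 Luminescence readout; reporter = integrated firefly luciferase in P. falciparum. RBC culture at 2% hematocrit, 0.1% parasitemia final, 37 C/5% CO2; decreased signal taken as growth inhibition.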
# Shiga toxin inh = Shiga toxin inhibition. Vero cells, Shiga toxin protein synthesis inhibition reporter. inhibition, % at 38.7 µM. 290,000 compounds, 9.2% hits. AID 2315; in the data active = inhibition mostly above about 28%, no sharp cut-off; inactive = mostly below about 43%; also: 0% is about no effect
# SARS PLP yeast = inhibitors of SARS-CoV papain-like protease in yeast. S. cerevisiae expressing SARS-CoV PLpro, growth rescue. Potency, µM (series often up to 32.9 µM), for inactives: top-dose activity, positive = growth rescue, usual class: activators. 330,000 compounds, 0.19% hits. AID 485353; calls by dose curve; also: potency is read from the fitted curve at half-maximal effect; 0% is about no effect; nearly all actives have a fitted effect of over 55% in size
# Pf growth 96h = P. falciparum growth inhibition at 96 hours; P. falciparum luciferase reporter growth, 96 h; Potency, µM (series often up to 28.7 µM), for the others: at the top dose activity change, negative = inhibition, most hits filed as inhibitors; 320,000 compounds, 6.9% hits; AID 504834; also: potency is read from the fitted curve at half-maximal effect; % is scaled to controls: 0 for no effect and ±100 for the full control effect
#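 P. falciparum expressing integrated firefly luciferase, in erythrocytes at 2% hematocrit, 0.05% parasitemia, incubated with compounds 96 h at 37 C, 5% CO2. Growth inhibition read as loss of luminescence; two-generation exposure targets delayed-death apicoplast inhibitors.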
# NS1 inh = blocks influenza NS1 protein function. Potency, µM (titrated, usually from 46.1 µM), without a hit: top-dose activity, positive = more growth. 270,000 compounds, 0.4% hits; calls by dose curve; also: potency is read from the fitted curve at half-maximal effect; actives are rising curves; nearly all actives have a fitted effect of over 50% in size
#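 Recovery from NS1-induced slow growth read by OD600 in budding yeast switched to galactose assay medium (pH 6.0, -URA) at 1:100 dilution. Compound 23 nl per well; the matching strain lacking NS1 serves as control.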
# * = called active by the depositor; ? = inconclusive; · = no result given; [ ] = dose if it differs, or a comment. An excerpt weighted towards active compounds, which were near 21% of everything screened. Unless noted, calls follow the shape of the dose curve; as a rule, active = well fitted inhibition curve with a large enough effect; inconclusive = small, poorly fitted or top-dose-only effect, or another doubt; inactive = no such curve, though single readings can be large or run the other way.
SMILES,Cycloheximide cs,Pf growth 48h,Shiga toxin inh,SARS PLP yeast,Pf growth 96h,NS1 inh
CCOCCCn1c(=S)[nH]c2cc(C(=O)NCC(OC)OC)ccc2c1=O,3,22%,-5,0%,?,·
CCCn1cnc2cc(NCc3ccccc3O)ccc21,39*,33%,113*,0%,?,2%
Cc1nc2ccc(NC(=O)c3cccc(S(=O)(=O)N4CC(C)OC(C)C4)c3)cc2s1 (stereo not drawn),-1,·,-9,1%,8.3µM*,3%
O=C(NCc1ccccc1)c1ccc(Br)cc1,10,16%,25,4%,?,1%
CCOC(=O)C1CCCN(S(=O)(=O)c2ccc(C)cc2)C1 (stereo not drawn),4,-12%,9,3%,33%,-13%
CCOc1ccc(C(C)=O)cc1CN1C(=O)NC2(CCCCCCC2)C1=O,-1,12µM*,-17,0%,?,-7%
COc1cc(/C=N/NC(=O)c2ccc(-c3ccccc3)cc2)cc(OC)c1OC,14,?,10,6%,17µM*,23%
COc1ccc(NC(=O)c2ccc(S(=O)(=O)N3CCCC3)cc2)cc1OC,·,?,·,3%,?,·
COc1ccc(C2SCCN2C(=S)Nc2ccc(Cl)cc2)cc1 (stereo not drawn),29*,?,24,-33%,?,0%
O=C(NCC1CCCO1)c1csc(Nc2cccc3ccccc23)n1 (stereo not drawn),41*,?,77*,1%,-3%,-5%
COc1ccccc1NC(=O)C1=C(C)NC(SCC(=O)c2ccccc2)=C(C#N)C1c1ccco1 (stereo not drawn),10,9.3µM*,36,-4%,·,-4%
COc1ccc(/C=N/NC(=O)c2cc(-c3ccccc3OC)nc3ccccc23)cc1COC(C)=O,-2,12µM*,-11,5%,1.9µM*,16%
CCOC(=O)Cc1cnc(NC(=O)CSc2nc(C(C)C)cc(=O)[nH]2)s1,-5,0%,11,4%,?,1%
CN(C)c1ccc(NC(=O)/C=C/c2c(Cl)cccc2Cl)cc1,41*,49%,59*,-15%,3%,17%
COC(=O)CCCNC(=O)c1ccc2nc(Cc3ccc(OC)cc3)oc2c1,14*,0%,60,-3%,33%,-17%
COCc1nc2c([nH]1)c(=O)n(C)c(=O)n2CC(C)C,·,31%,·,·,13%,0%
COc1cc(OC)c(C(=O)OCC(=O)NCCC2=CCCCC2)cc1OC,·,-8%,·,-15%,?,·
CC(C)c1onc(-c2c(Cl)cccc2Cl)c1COc1ccc(/C=C/c2cccc(C(=O)O)c2)c(Cl)c1,36*,·,60*,·,·,·
Cc1nc(C(=O)NC2CCCCC2)sc1C1(C)CC(c2cccc([N+](=O)[O-])c2)=NO1 (stereo not drawn),-3,?,-3,-1%,?,2%
COc1ccc(CC(=O)Nc2nnc(SCC(=O)NCc3ccco3)s2)cc1OC,-4,-19%,-4,0%,?,3%
CCOc1cc(/C=N/N=C(N)N)ccc1OCc1ccc(Cl)cc1,-12,1.5µM*,-23,14%,?,5%
CCCCN1C(=O)C(O)(c2ccccc2)c2cc(Br)ccc21 (stereo not drawn),5,·,24,-3%,?,0%
c1ccc2c(c1)ncn2CCCOc1ccc2c(c1)CCC2,19*,·,98*,2%,13µM*,-93%
Cc1ccc(NC(=O)CSc2nnc(Cn3c(=O)sc4ccccc43)n2C)cc1Cl,-2,8%,7,18%,11%,-7%
CCOC(=O)C1=C[C@@]2(CC)CCCN3CCc4c(n1c1ccccc41)[C@H]32,·,6µM*,·,·,-1%,·
SMILES,Cycloheximide cs,Pf growth 48h,Shiga toxin inh,SARS PLP yeast,Pf growth 96h,NS1 inh
O=C(Nn1c(-c2ccncc2)nc2ccccc2c1=O)c1ccc([N+](=O)[O-])cc1Cl,-1,-8%,-6,-3%,?,·
O=C(O)c1ccc(S(=O)(=O)N2CCC(c3nc(-c4ccccc4Cl)no3)CC2)cc1,-4,-24%,19,12%,9.3µM*,-4%
CC(=O)c1sc(NC(=O)c2ccco2)nc1-c1ccccc1,21*,·,65*,1%,108%,-1%
O=C(N/N=C/c1cccc(O)c1)c1ccc(NC(=O)C2CCCCC2)cc1,9,?,45,1%,?,-1%
CC1(C)S[C@@H]2[C@H](NC(=O)[C@H](NC(=O)N3CCN(S(C)(=O)=O)C3=O)c3ccccc3)C(=O)N2[C@H]1C(=O)O,·,-14%,·,·,-11%,·
CCCCNC(=O)c1ccccc1SCC(=O)NC1CCCCCCC1,·,?,·,0%,-24%,·
COc1ccc(/C=C/C(=O)c2ccc(C(=O)/C=C/c3ccc(OC)c(OC)c3)cc2)cc1OC,28*,?,20,0%,?,10%
CCOC(=O)Cc1nc(-c2ccc(Cl)cc2)n[nH]1,26*,33%,38,-4%,56%,-5%
O=C(Nc1ccccc1F)n1ncc2cc(Cl)ccc21,12*,39%,26,-2%,37%,-6%
Cc1cc(NC(=O)CCC(=O)N(CC(=O)NCC2CCCO2)c2ccc(F)c(Cl)c2)no1 (stereo not drawn),-3,5%,-15,2%,-6%,-1%
CCOc1ccc(NS(=O)(=O)c2cccc(C(=O)N(C)Cc3ccco3)c2)cc1,·,?,·,-2%,-28%,·
O=C(O)/C=C/C(=O)NCCc1ccccc1,-4,1%,11,0%,?,·
CCOC(=O)N1CCC(NC(=O)CCc2c(C)nc3c(c(C)nn3C(C)(C)C)c2C)CC1,1,12µM*,17,13%,57%,-15%
O=C(N/N=C/c1cc(Cl)cc([N+](=O)[O-])c1O)c1ccc2c(c1)OCO2,3,?,23,-6%,106%,12%
O=C(COC(=O)c1ccc2ccccc2c1O)Nc1ccccc1,·,-23%,·,-12%,25%,·
O=S(=O)(Nc1nc2ccccc2s1)c1cnc(Cl)c(Br)c1,10,89%,11,-2%,0%,-5%
CCN1CCN(c2ccc(S(=O)(=O)N3CCOCC3)cc2NC(=O)/C=C/c2ccc([N+](=O)[O-])cc2)CC1,·,2.6µM*,·,2%,3.7µM*,·
CC1CC1C(=O)N(CCC1=CCCCC1)c1c(N)n(Cc2ccccc2)c(=O)[nH]c1=O (stereo not drawn),·,?,·,2%,?,·
CCOc1ccc(NC(=O)c2[nH]c(C)c(C(C)=O)c2C)cc1,31*,63%,43*,-2%,9%,-7%
O=C(OCc1nnc(-c2ccccc2Br)o1)c1ccco1,·,·,·,1%,·,·
CC(C(=O)Nc1ccc2c(c1)OCCO2)N(C)Cc1c(F)cccc1Cl (stereo not drawn),26,2%,25,-7%,22%,·
CCCCN(C(=O)c1cnccn1)c1c(N)n(CCC)c(=O)[nH]c1=O,·,·,·,-4%,·,·
CCOc1ncccc1C(=O)OCC(=O)Nc1nnc(-c2ccccc2)o1,·,?,·,4%,-28%,·
CCOc1ccc(C(=O)Nc2nnc(C3=COCCO3)o2)cc1,8.4*,-22%,19,-2%,-28%,-15%
O=[N+]([O-])c1nn(-c2ccc3c(c2)OCCO3)n(O)c1=NC1CCCCC1,28*,·,101,3%,?,-52%
